Data on three compounds can be found in PubChem BioAssay (EPA / NIEHS).

Experiment [1] concerns the target Bile acid receptor (Homo sapiens) (UniProt Q96RI1). The experiment is described as follows: ATG_IR1_CIS: Attagene CIS-FACTORIAL HepG2 Assay for human Nuclear Receptor Subfamily 1 Group H Member 4 (NR1H4), IR1 submotif (AID 2282946). The note with it: IR1 reporter transcription, actives raise or lower the signal. The method, boiled down: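 Transient MRTU transfection, HepG2; 24 h dosing; RNA → RT-PCR → 6-FAM primer extension → HpaI digest → capillary electrophoresis fluorescence. Gain/loss of signal fitted relative to DMSO.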

The nature of experiment [2]: ATG_GRE_CIS: Attagene CIS-FACTORIAL HepG2 Assay for human Glucocorticoid Response Elements (GRE) (AID 2282947). The following applies: HepG2 GRE cis-reporter, Attagene multiplex mRNA; actives raise or lower the signal. The procedure, abridged:
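Following 24 h chemical exposure of transiently transfected HepG2 cells, total RNA was reverse-transcribed and reporter cDNA amplified, fluorescently labelled and sized by capillary electrophoresis. Signal gain or loss was fitted relative to DMSO vehicle.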

A short description of experiment [3]: ATG_ISRE_CIS: Attagene CIS-FACTORIAL HepG2 Assay for human Interferon Regulatory Factor 1 (IRF1) binding to an Interferon-Stimulated Response Element (ISRE) (AID 2282948). The following applies: HepG2 ISRE cis-reporter (Attagene), mRNA transcription readout; actives raise or lower the signal. The procedure, abridged: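 Quantitation relies on labelled RT-PCR fragments separated by capillary electrophoresis. Human HepG2 cells bearing cis-promoter reporter constructs were treated 24 h; DMSO served as baseline for bidirectional fitting.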

Experiment [4] in a line: ATG_M_32_CIS: Attagene CIS-FACTORIAL HepG2 Assay for M32 Transcription Factor (Internal Marker) (AID 2282949).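 Also: background control marker of the multiplexed CIS panel rather than a real target.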 The following applies: HepG2 Attagene cis-factorial M32 reporter, mRNA; actives raise or lower the signal. The method, boiled down: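 Fluorescent capillary electrophoresis peaks of HpaI-digested, FAM-labelled RT-PCR reporter products give the signal. Source: transiently transfected human liver HepG2 cells, 24 h after chemical dosing; bidirectional fitting against DMSO.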

Experiment [5] in a line: ATG_M_06_CIS: Attagene CIS-FACTORIAL HepG2 Assay for M06 Transcription Factor (Internal Marker) (AID 2282950). The following applies: HepG2 Attagene CIS-FACTORIAL M06 internal marker reporter; actives raise or lower the signal. The procedure, abridged:
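Fluorescence-labelled RT-PCR products from cis-promoter reporter units, cut with HpaI and resolved by capillary electrophoresis, give the signal. Cells are human HepG2, dosed for 24 h. Serves as background control, fitted relative to DMSO.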

The target of experiment [6] is Hypoxia-inducible factor 1-alpha (Homo sapiens) (UniProt Q16665). The experiment is described as follows: ATG_HIF1a_CIS: Attagene CIS-FACTORIAL HepG2 Assay for human Hypoxia Inducible Factor 1 (HIF1A) (AID 2282951). The note with it: HepG2 Attagene cis-factorial HIF1a reporter transcription; actives raise or lower the signal. The procedure, abridged:
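Fluorescence intensity of capillary-separated, 6-FAM-labelled reporter amplicons gives mRNA induction in HepG2 cells carrying transfected cis-promoter reporter units; cells exposed 24 h, responses fitted up or down from DMSO.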

For experiment [7], the target named is Hepatocyte nuclear factor 6 (Homo sapiens) (UniProt Q9UBC0). Nature of the experiment: ATG_HNF6_CIS: Attagene CIS-FACTORIAL HepG2 Assay for human Hepatocyte Nuclear Factor 6 (HNF6) (AID 2282952). The following applies: HepG2 Attagene cis-factorial HNF6 reporter transcription; actives raise or lower the signal. The procedure, abridged: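 Transiently transfected HepG2 cells expressing cis-regulated reporter transcription units were exposed to chemical for 24 h in a 24-well format. Reporter transcript abundance was determined by fluorescence capillary electrophoresis.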

Experiment [8] has as its target Heat shock factor protein 1 (Homo sapiens) (UniProt Q00613). Nature of the experiment: ATG_HSE_CIS: Attagene CIS-FACTORIAL HepG2 Assay for human Heat Shock Transcription Factor 1 (HSE) (AID 2282953). The following applies: HepG2 HSE cis-reporter, Attagene RNA transcription; actives raise or lower the signal. The procedure, abridged:
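After a 24 h incubation with test chemical, transfected HepG2 cells were harvested for RNA; reporter transcripts were measured by RT-PCR and capillary electrophoresis. Values reflect gain or loss of signal relative to DMSO.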

Experiment [9] in a line: ATG_MRE_CIS: Attagene CIS-FACTORIAL HepG2 Assay for human Metal Responsive Element (MRE) (AID 2282954). The note with it: HepG2 MRE cis-reporter transcription, Attagene multiplex; actives raise or lower the signal. The method, boiled down:
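Step one: transfect HepG2 with cis-regulated reporter units. Step two: dose 24 h. Step three: isolate RNA, RT-PCR, 6-FAM label, HpaI digest, capillary electrophoresis. Fit bidirectionally to DMSO.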

A short description of experiment [10]: ATG_PBREM_CIS: Attagene CIS-FACTORIAL HepG2 Assay for human Phenobarbital-responsive Enhancer Module (PBREM) (AID 2282955). The note with it: HepG2 PBREM cis-reporter, Attagene multiplexed transcription; actives raise or lower the signal. The method, boiled down: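 Cells were transfected with cis-element reporter units and treated for 24 h, after which RNA was extracted and reporter transcripts measured by RT-PCR and capillary electrophoresis.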

Experiment [11] has as its target Paired box protein Pax-6 (Homo sapiens) (UniProt P26367). Nature of the experiment: ATG_Pax6_CIS: Attagene CIS-FACTORIAL HepG2 Assay for human Paired Box 6 (PAX6) (AID 2282956). The following applies: HepG2 CIS-FACTORIAL PAX6 reporter transcription, RNA readout; actives raise or lower the signal. The method, boiled down:
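After twenty-four hours of chemical exposure, transfected HepG2 cells are harvested for RNA. Cis-promoter reporter transcripts are amplified, fluorescently labelled and sized by capillary electrophoresis, with gain and loss of signal scored against DMSO.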

Experiment [12] is described as follows: ATG_PXRE_CIS: Attagene CIS-FACTORIAL HepG2 Assay for human Pregnane X Receptor Element (PXRE) (AID 2282957). The following applies: HepG2 Attagene CIS-FACTORIAL PXRE reporter, mRNA; actives raise or lower the signal. The procedure, abridged:
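Cis-element reporter mRNA in human hepatoma HepG2 cells is measured 24 h post-dosing by RT-PCR, primer-extension labeling and capillary electrophoresis; gain or loss of signal is fitted relative to DMSO.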

The nature of experiment [13]: ATG_PPRE_CIS: Attagene CIS-FACTORIAL HepG2 Assay for human Peroxisome Proliferator-activated Response Element (PPRE) (AID 2282958). The following applies: HepG2 PPRE cis-element reporter, Attagene transcription factor profiling; actives raise or lower the signal. The method, boiled down: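 In this cell-based multiplex, a PPRE cis element drives a reporter sequence in transiently transfected HepG2 cells. Following 24 h treatment, labeled cDNA amplicons are sized and quantified by capillary electrophoresis, with DMSO defining baseline.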

Experiment [14] in a line: ATG_RORE_CIS: Attagene CIS-FACTORIAL HepG2 Assay for human RAR-related Orphan Receptor Element (RORE) (AID 2282959). The note with it: HepG2 Attagene cis-factorial RORE reporter, mRNA; actives raise or lower the signal. The method, boiled down:
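Endogenous factor activity at a cis response element is read as reporter transcript levels in HepG2 cells, 24 h post-dose. Transcripts are quantified by RT-PCR with capillary electrophoresis, and data fitted in both directions against DMSO.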

The nature of experiment [15]: ATG_Sox_CIS: Attagene CIS-FACTORIAL HepG2 Assay for human SRY-box transcription factor (SOX) (AID 2282960). The following applies: HepG2 Attagene cis-factorial SOX reporter, mRNA; actives raise or lower the signal. The method, boiled down:
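Measures mRNA induction of a SOX1-associated reporter in HepG2 after 24 h dosing. Fluorescently labelled RT-PCR fragments are separated by capillary electrophoresis, and gain or loss relative to DMSO control is fitted.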

Experiment [16] addresses Transcription factor Sp1 (Homo sapiens) (UniProt P08047). The experiment is described as follows: ATG_Sp1_CIS: Attagene CIS-FACTORIAL HepG2 Assay for human Specificity Protein 1 (Sp1) (AID 2282961). The note with it: HepG2 Sp1 cis-reporter transcription, actives raise or lower the signal. The method, boiled down: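 Cells: HepG2, transiently transfected with cis-regulated multiplexed reporters. Exposure: 24 h. Detection: reporter transcripts amplified, fluorescently labeled, restriction-digested and sized by capillary electrophoresis. Analysis: bidirectional fit relative to DMSO.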

A short description of experiment [17]: ATG_SREBP_CIS: Attagene CIS-FACTORIAL HepG2 Assay for human Sterol Regulatory Element Binding (SREBP) (AID 2282962). The following applies: HepG2 Attagene cis-factorial SREBP reporter, mRNA; actives raise or lower the signal. The procedure, abridged:
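Twenty-four hours after chemical dosing of transfected HepG2 cultures, reporter RNA was converted to cDNA, amplified, end-labelled with 6-FAM and resolved by capillary electrophoresis. Responses were fitted relative to DMSO.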

Experiment [18] addresses Signal transducer and activator of transcription 3 (Homo sapiens) (UniProt P40763). Nature of the experiment: ATG_STAT3_CIS: Attagene CIS-FACTORIAL HepG2 Assay for human Signal Transducer and Activator of Transcription 3 (STAT3) (AID 2282963). The note with it: HepG2, Attagene cis-factorial STAT3 reporter transcription; actives raise or lower the signal. The method, boiled down: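 Transcript-level reporter assay. HepG2 transient MRTU transfection, 24 h exposure, fluorescence detection after RT-PCR and CE; DMSO baseline.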

The nature of experiment [19]: ATG_TA_CIS: Attagene CIS-FACTORIAL HepG2 Assay for human TA Basal Promoter (AID 2282964). The note with it: HepG2 Attagene CIS-factorial TA basal promoter reporter; actives raise or lower the signal. The procedure, abridged: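 Multiplexed mRNA reporter assay, HepG2, 24 h. Reporter cDNA amplified, 6-FAM primer-extended, HpaI-cut, CE-sized; DMSO = negative control and baseline.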

Experiment [20] is described as follows: ATG_TCF_b_cat_CIS: Attagene CIS-FACTORIAL HepG2 Assay for human T-Cell-Factor with beta-catenin (TCF/b-cat) (AID 2282965). The following applies: HepG2 TCF/beta-catenin cis-reporter transcription, actives raise or lower the signal. The method, boiled down: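 HepG2 cells transiently transfected with multiple cis-promoter-regulated reporter transcription units, so endogenous transcription factor activity is measured. Reporter mRNA read 24 hours after dosing by RT-PCR, fluorescent labelling and capillary electrophoresis; bidirectional fitting against DMSO.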

A structure can be active in one record and inactive in another. Activity calls are given as the source filed them. The calls were made as follows: active = hit-call score of the fitted dose curve at least 0.9, where 1 is the maximum; inactive = score below 0.9.

Sequence of Heat shock factor protein 1 (Homo sapiens) (Q00613 whole entry, looked up): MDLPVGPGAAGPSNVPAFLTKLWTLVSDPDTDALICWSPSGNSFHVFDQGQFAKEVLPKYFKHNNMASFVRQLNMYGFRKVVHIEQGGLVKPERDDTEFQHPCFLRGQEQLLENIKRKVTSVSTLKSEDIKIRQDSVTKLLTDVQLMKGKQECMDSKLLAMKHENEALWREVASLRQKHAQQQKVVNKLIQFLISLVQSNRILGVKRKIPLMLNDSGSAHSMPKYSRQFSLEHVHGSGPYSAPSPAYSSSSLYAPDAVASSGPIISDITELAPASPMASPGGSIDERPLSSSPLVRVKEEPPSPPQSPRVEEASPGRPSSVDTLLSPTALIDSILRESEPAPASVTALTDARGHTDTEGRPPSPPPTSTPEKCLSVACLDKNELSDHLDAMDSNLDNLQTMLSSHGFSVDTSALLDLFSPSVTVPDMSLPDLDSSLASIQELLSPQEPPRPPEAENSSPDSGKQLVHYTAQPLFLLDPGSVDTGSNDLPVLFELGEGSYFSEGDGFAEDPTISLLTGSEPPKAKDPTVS
Sequence of Signal transducer and activator of transcription 3 (Homo sapiens) (P40763 whole entry, looked up): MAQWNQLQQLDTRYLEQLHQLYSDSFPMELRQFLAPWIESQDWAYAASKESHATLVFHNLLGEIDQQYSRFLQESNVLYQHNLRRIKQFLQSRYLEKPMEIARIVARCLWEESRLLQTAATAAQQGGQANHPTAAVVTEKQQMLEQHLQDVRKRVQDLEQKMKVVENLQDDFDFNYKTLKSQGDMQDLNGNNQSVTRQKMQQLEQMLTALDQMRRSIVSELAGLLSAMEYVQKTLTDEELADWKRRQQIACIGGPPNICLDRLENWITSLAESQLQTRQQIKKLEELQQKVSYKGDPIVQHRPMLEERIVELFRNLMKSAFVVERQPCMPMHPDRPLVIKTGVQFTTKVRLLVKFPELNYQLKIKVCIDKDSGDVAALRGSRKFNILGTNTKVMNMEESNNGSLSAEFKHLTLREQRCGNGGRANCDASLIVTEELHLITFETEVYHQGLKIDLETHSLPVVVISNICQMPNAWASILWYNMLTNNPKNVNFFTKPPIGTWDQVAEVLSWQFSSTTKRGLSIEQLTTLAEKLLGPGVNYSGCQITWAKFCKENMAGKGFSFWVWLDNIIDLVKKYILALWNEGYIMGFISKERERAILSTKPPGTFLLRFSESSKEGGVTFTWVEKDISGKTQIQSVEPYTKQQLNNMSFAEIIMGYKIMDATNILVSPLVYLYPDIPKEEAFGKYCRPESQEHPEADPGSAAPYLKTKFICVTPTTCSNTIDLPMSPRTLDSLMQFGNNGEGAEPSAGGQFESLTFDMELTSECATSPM
Sequence of Hypoxia-inducible factor 1-alpha (Homo sapiens) (Q16665 whole entry, looked up): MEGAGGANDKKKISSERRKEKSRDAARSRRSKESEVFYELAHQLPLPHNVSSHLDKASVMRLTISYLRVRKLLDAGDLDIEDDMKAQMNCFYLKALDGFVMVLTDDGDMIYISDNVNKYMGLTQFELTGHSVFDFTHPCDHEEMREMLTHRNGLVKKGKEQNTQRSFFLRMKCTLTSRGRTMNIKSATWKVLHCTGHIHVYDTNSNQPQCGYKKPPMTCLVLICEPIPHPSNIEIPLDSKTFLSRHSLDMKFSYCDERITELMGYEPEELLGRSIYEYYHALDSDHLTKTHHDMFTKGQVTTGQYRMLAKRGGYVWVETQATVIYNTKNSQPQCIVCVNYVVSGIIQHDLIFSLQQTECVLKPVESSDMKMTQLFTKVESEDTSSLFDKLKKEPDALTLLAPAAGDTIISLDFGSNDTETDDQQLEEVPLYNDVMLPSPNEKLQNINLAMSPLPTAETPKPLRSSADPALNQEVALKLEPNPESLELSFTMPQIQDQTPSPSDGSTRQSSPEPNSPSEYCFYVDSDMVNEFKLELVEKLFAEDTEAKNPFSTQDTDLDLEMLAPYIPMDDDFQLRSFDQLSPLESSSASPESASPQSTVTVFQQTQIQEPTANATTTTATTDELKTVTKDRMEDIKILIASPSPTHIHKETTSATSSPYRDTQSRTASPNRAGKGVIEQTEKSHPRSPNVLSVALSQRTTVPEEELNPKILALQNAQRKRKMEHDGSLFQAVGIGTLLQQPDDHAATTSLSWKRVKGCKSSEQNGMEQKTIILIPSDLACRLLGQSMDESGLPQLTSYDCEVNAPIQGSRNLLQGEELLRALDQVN
Sequence of Transcription factor Sp1 (Homo sapiens) (P08047 whole entry, looked up): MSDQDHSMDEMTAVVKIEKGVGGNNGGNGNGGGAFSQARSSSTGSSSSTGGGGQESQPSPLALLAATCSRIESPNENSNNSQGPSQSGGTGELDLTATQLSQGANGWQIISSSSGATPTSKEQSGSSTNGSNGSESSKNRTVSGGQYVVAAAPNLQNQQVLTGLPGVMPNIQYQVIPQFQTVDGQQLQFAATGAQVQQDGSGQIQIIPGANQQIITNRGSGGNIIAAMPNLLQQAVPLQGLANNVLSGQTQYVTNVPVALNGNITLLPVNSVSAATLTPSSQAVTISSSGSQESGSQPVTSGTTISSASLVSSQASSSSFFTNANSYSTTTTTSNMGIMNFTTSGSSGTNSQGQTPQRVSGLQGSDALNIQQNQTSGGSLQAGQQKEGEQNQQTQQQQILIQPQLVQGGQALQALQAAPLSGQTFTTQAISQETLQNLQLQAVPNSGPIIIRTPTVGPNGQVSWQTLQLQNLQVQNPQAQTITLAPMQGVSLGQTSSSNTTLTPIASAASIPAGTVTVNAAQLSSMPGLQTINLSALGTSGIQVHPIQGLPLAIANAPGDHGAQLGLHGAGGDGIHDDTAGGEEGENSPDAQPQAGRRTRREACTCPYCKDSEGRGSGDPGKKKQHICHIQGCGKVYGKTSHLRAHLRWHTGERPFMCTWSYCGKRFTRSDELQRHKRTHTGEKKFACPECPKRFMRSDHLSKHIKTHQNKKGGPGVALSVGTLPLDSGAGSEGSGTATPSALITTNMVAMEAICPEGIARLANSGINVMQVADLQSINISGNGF
Sequence of Bile acid receptor (Homo sapiens) (Q96RI1 whole entry, looked up): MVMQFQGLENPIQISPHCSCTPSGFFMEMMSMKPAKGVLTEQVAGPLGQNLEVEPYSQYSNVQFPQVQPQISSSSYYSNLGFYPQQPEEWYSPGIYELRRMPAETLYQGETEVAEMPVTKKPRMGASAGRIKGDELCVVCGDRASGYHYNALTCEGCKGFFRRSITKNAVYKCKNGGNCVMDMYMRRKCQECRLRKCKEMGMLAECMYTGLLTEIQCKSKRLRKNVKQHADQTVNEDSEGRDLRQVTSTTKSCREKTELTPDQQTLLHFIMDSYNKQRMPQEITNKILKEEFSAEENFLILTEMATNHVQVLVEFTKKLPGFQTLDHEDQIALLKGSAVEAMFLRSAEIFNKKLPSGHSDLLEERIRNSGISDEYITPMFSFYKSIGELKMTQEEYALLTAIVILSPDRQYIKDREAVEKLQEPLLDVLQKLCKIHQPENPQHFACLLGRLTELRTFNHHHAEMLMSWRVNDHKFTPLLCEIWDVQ
Sequence of Hepatocyte nuclear factor 6 (Homo sapiens) (Q9UBC0 whole entry, looked up): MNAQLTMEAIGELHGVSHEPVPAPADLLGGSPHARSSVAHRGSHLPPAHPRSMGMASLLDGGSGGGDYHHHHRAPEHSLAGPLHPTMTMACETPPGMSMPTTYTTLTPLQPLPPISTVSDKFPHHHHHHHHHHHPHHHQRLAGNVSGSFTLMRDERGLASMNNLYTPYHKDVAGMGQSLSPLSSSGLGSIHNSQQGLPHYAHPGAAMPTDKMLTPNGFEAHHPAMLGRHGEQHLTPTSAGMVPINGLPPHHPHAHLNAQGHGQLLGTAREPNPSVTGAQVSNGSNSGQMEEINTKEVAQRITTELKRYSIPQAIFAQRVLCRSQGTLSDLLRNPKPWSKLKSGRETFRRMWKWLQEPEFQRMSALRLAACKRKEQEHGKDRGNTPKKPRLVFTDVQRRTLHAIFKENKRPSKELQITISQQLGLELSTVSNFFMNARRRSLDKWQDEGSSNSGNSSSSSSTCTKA
Sequence of Paired box protein Pax-6 (Homo sapiens) (P26367 whole entry, looked up): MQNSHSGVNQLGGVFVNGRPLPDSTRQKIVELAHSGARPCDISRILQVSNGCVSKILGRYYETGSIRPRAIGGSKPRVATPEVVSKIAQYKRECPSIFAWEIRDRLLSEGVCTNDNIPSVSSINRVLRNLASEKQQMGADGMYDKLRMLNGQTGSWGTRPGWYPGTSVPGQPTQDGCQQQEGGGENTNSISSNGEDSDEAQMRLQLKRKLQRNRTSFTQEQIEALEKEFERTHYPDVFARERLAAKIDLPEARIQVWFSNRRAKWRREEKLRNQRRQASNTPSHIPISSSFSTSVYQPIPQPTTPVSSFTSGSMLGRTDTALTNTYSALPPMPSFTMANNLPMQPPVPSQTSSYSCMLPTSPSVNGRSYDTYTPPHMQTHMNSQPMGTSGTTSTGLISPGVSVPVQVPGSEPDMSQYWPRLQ

For `CCOP(=S)(OCC)SCn1nnc2ccccc2c1=O`, the outcome in [1], in [2], in experiment [3], in experiment [4], in experiment [5] and in experiment [6] was inactive. Besides, the outcome in experiment [7], in [11], in experiment [13], in experiment [14], in experiment [15] and in experiment [16] was inactive. Also, the outcome in experiment [17], in experiment [18], in experiment [19] and in experiment [20] was inactive. The half-maximal activity concentration (AC50) is 166 µM (active) in experiment [8], 78.5 µM (active) in experiment [9], 1.32 µM (active) in experiment [10] and 0.673 µM (active) in [12].

Regarding `C/C(=N\NC(=O)Nc1cc(F)cc(F)c1)c1ncccc1C(=O)O`, the outcome in experiment [1], in [2], in experiment [3], in [4], in [5] and in experiment [6] was inactive. For the same compound, the outcome in [7], in experiment [8], in experiment [9], in [10], in experiment [12] and in experiment [14] was inactive. In addition, the compound was called inactive in [15], in [16], in experiment [17], in experiment [18], in [19] and in [20]. The concentration at half-maximal activity (AC50) in experiment [12] was 172 µM (active).

For `CCOP(=S)(OCC)SCSc1ccc(Cl)cc1`, the result in experiment [1], in [2], in experiment [3], in [4], in [5] and in experiment [6] was inactive. In addition, the compound was classed as inactive in [7], in experiment [8], in experiment [9], in [11], in experiment [13] and in experiment [14]. Besides, the call in [15], in experiment [16], in experiment [17], in [18], in experiment [19] and in experiment [20] was inactive. For the same compound, the half-maximal activity concentration (AC50) was 5.81 µM (active) in experiment [10] and 3 µM (active) in experiment [12].
